# Of roughly 7,900 targets only a part is listed; those with a hit were picked by preference. About 0.6% of all pairs of compound and target were hits. Values without a mark were called inactive.
# What was measured:
# Assay in all cases: log2 fold change, soluble protein after heating vs DMSO (PISA); higher = thermal stabilisation; K562 cells, 10 uM, 30 min; active = over 0.2 and 3.5 SD of the protein, either way, in both replicates (recomputed)
# [1] = compound: CS(=O)(=O)c1ccc(-c2cnc(N)c(C(=O)Nc3ccccc3)n2)cc1
# In short: (§1)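 Soluble protein was quantified by TMTpro 16plex LC-MS/MS after channel sums were equalised. It was obtained as the supernatant after 21,000xg for 90 min from pooled aliquots of K562 cells (2×10^6 cells/mL, 10 μM compound, 30 min) heated for 3 min across 48°C-58°C and extracted in PBS with 0.5% NP-40 at 4°C. Thermal stability values are relative to control samples and come from duplicates. They are given as log2 fold changes.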
# [2] = compound: C[C@@H](Oc1cc(-c2cnn(C3CCNCC3)c2)cnc1N)c1c(Cl)ccc(F)c1Cl [crizotinib]
# In short: as §1
# [3] = compound: C[C@@H]1COCCN1C2=NC(=NC(=C2)C3(CC3)S(=O)(=O)C)C4=C5C=CNC5=CC=C4
# In short: as §1
# [4] = compound: C[C@H](C1=CC=C(C=C1)C(=O)NC2=C3C=CNC3=NC=C2)N
# In short: as §1
# [5] = compound: C[C@H](Nc1ncnc2nc[nH]c12)c1cc2cccc(Cl)c2c(=O)n1-c1ccccc1 [duvelisib]
# In short: as §1
# [6] = compound: Cc1cc(Nc2cc(CN3CCOCC3)c3nc(C)c(Cc4ccc(Cl)cc4F)n3n2)n[nH]1 [gandotinib]
# In short: as §1
# [7] = compound: Cc1cc(Nc2cc(N3CCN(C)CC3)nc(Sc3ccc(NC(=O)C4CC4)cc3)n2)n[nH]1 [tozasertib]
# In short: as §1
# [8] = compound: Cc1cc(SCc2sc(-c3ccc(C(F)(F)F)cc3)nc2C)ccc1OCC(=O)O
# In short: as §1
# [9] = compound: Cc1ccc(-n2nc(C(C)(C)C)cc2NC(=O)Nc2ccc(OCCN3CCOCC3)c3ccccc23)cc1 [doramapimod]
# In short: as §1
# [10] = compound: Cc1ccc(C(=O)N(CCCN)[C@@H](c2nc3cc(Cl)ccc3c(=O)n2Cc2ccccc2)C(C)C)cc1 [ispinesib]
# In short: as §1
# Sequence of UniProt O00220 (O00220 whole entry, looked up): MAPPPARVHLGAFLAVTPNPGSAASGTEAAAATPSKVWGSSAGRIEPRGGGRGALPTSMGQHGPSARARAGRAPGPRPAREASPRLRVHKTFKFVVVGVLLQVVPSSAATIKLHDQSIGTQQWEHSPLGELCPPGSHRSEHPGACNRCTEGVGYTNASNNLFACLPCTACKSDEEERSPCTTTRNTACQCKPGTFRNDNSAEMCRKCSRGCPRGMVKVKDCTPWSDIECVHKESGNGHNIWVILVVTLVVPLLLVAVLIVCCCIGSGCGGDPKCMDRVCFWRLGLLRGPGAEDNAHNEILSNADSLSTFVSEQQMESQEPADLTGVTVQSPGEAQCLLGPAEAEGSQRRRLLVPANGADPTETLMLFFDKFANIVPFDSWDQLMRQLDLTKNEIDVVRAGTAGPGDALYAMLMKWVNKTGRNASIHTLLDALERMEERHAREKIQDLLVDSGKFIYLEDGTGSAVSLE
# Sequence of UniProt Q9BTX3 (Q9BTX3 whole entry, looked up): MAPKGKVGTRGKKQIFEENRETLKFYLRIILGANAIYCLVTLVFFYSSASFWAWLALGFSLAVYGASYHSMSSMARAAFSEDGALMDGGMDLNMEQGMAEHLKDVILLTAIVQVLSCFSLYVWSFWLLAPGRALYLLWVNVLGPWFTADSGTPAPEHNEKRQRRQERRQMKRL
# Sequence of UniProt Q9Y4E6 (Q9Y4E6 whole entry, looked up): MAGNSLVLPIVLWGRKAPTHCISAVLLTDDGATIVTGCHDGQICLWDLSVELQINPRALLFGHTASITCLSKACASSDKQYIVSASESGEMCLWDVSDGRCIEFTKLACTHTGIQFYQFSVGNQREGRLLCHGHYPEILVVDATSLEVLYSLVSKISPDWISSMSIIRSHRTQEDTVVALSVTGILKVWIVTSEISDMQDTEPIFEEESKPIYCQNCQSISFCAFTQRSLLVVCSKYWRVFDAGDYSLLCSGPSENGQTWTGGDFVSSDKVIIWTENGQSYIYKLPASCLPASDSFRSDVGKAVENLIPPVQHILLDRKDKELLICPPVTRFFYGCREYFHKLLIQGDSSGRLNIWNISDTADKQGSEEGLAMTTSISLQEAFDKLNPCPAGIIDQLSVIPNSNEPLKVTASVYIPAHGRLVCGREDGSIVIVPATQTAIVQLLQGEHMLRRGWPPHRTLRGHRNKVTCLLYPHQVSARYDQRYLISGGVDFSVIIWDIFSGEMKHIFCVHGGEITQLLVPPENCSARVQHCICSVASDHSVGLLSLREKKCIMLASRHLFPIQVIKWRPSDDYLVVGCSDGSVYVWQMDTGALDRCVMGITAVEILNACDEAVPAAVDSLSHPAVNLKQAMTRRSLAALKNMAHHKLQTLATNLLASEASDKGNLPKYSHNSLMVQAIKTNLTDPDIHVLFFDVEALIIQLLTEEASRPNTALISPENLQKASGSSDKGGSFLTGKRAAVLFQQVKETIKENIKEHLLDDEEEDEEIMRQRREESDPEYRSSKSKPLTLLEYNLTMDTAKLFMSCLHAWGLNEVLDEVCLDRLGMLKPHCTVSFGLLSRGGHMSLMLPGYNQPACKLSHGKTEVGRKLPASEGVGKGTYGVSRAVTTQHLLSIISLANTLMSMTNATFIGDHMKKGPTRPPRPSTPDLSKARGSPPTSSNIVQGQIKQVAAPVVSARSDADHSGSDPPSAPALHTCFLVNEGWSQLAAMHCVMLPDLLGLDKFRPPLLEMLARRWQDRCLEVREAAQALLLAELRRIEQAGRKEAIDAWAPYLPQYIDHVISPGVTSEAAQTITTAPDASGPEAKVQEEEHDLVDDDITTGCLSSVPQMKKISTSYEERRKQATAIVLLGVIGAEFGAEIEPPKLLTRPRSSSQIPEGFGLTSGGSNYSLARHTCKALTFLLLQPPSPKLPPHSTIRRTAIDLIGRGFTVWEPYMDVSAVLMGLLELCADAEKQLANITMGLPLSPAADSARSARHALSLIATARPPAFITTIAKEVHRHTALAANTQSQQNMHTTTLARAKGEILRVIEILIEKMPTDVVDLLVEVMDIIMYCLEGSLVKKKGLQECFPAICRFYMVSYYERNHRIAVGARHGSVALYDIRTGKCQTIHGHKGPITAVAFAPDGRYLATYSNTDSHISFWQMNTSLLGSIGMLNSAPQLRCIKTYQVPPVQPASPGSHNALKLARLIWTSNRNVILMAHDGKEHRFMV
# Sequence of UniProt Q96K49 (Q96K49 whole entry, looked up): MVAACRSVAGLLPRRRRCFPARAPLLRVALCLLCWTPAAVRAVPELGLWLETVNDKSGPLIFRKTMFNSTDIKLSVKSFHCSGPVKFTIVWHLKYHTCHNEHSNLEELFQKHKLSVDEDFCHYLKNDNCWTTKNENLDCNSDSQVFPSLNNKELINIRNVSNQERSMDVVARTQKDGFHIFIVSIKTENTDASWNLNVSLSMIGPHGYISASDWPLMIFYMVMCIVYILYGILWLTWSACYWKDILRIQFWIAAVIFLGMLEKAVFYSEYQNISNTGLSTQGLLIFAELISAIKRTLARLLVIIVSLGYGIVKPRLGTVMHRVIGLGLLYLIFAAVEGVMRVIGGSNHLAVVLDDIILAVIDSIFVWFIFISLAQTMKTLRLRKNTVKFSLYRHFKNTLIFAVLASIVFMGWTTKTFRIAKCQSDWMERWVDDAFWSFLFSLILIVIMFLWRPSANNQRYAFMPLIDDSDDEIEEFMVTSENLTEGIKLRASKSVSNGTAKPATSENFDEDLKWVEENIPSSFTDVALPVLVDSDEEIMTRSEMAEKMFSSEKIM
# Sequence of UniProt P11388 (P11388 whole entry, looked up): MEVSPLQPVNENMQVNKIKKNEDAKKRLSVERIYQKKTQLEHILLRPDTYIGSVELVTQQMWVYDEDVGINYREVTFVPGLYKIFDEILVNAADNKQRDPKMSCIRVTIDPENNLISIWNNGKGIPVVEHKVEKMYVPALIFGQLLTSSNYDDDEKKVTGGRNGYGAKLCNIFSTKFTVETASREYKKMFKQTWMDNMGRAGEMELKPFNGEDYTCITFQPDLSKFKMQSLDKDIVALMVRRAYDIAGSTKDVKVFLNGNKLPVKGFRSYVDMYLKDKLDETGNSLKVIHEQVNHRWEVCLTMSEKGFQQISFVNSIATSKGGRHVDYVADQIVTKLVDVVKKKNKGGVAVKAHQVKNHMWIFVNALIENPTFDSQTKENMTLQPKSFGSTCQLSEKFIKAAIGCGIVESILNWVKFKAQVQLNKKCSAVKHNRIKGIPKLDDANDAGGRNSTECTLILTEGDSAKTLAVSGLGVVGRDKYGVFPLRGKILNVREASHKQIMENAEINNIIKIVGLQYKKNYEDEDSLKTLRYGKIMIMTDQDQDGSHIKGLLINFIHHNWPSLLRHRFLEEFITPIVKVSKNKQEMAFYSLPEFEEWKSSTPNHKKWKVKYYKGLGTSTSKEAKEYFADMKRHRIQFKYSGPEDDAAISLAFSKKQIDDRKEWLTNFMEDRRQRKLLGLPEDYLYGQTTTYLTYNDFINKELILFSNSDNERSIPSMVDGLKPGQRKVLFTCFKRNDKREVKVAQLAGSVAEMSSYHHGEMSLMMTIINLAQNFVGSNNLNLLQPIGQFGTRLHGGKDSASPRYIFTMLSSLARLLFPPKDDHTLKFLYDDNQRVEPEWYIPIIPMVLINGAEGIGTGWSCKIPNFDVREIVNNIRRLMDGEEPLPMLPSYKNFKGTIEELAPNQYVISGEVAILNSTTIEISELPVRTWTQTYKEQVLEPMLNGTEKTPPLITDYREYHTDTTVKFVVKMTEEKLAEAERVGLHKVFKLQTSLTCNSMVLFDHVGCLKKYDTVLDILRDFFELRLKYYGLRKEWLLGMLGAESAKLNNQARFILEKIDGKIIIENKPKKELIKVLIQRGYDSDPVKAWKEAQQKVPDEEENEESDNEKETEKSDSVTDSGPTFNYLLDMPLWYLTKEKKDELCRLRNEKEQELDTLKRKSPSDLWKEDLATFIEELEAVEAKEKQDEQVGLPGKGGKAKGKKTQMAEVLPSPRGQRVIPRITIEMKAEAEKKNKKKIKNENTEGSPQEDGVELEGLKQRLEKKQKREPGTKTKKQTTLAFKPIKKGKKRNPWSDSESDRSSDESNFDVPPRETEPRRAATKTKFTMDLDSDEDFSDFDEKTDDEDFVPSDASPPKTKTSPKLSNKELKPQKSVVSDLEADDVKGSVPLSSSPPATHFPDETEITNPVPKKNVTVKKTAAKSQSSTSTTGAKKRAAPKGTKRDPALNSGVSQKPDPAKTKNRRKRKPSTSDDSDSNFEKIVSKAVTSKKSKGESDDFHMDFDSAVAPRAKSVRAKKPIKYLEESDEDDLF
# Sequence of UniProt Q8WVY7 (Q8WVY7 whole entry, looked up): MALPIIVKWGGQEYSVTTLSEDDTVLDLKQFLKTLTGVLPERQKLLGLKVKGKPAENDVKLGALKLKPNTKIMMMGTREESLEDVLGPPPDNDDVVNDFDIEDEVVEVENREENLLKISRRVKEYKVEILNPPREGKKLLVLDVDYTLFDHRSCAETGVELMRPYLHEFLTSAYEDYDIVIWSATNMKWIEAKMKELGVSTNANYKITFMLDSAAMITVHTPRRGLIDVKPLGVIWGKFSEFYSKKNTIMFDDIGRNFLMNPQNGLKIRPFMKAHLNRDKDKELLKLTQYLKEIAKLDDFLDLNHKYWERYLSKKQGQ
# Sequence of UniProt P57081 (P57081 whole entry, looked up): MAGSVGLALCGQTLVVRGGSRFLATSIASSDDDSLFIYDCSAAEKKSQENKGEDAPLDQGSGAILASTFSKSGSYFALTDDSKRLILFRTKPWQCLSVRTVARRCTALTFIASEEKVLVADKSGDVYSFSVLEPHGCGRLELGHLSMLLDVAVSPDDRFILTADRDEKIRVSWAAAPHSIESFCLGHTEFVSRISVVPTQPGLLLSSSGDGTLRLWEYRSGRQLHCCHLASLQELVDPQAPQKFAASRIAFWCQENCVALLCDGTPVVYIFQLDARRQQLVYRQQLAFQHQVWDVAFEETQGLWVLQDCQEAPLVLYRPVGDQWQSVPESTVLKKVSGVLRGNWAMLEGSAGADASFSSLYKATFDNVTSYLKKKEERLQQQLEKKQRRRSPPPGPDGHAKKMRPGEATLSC
# Sequence of UniProt Q9UDW1 (Q9UDW1 whole entry, looked up): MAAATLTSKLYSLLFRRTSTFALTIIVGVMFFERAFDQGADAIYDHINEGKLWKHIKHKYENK
Target,log2 fold change [1],log2 fold change [2],log2 fold change [3],log2 fold change [4],log2 fold change [5],log2 fold change [6],log2 fold change [7],log2 fold change [8],log2 fold change [9],log2 fold change [10]
TNFAIP8 isoform 4 (UniProt O95379),0.005,0,0.122,-0.099,0.019,-0.073,-0.076,-0.046,-0.016,-0.046
USP7 (UniProt Q93009),0.008,-0.311,0.147,0.07,0.046,-0.157,-0.077,0.146,-0.039,-0.175
XRCC5 (UniProt P13010),0.037,-0.086,0.047,0.077,-0.017,-0.001,0.177,0.179,0.064,-0.16
UBC (UniProt P0CG48),-0.003,0.208,0.05,0.064,0.075,0.014,0.009,-0.009,0.035,0.091
UQCR10 (UniProt Q9UDW1),-0.036,0.079,0.071,-0.043,0.089,-0.403 (active),0.013,0.013,-0.025,0.095
TPR (UniProt P12270),-0.03,0.297 (active),0.013,-0.083,0.017,0.008,0.349 (active),-0.027,0.037,0.223
WDCP (UniProt Q9H6R7),-0.018,0.079,-0.046,-0.024,-0.007,0.047,0.094,0.084,0.005,0.032
TRMT10A (UniProt Q8TBZ6),0.012,0.01,0.093,-0.072,0.053,0,-0.031,0.016,-0.023,0.028
TXNRD1 (UniProt Q16881),0.075,-0.043,0.079,-0.053,0.047,-0.045,-0.036,-0.007,-0.028,-0.009
VPS37A (UniProt Q8NEZ2),0.035,-0.146,0.092,-0.084,0.044,-0.292,0.057,0.206,-0.017,0
UBE2Q1 (UniProt Q7Z7E8),0,-0.061,0.092,0.004,0.003,-0.196,0.036,0.07,0.029,-0.001
TSG101 (UniProt Q99816),0.035,-0.094,0.082,-0.054,0.019,-0.024,0.032,0.018,0.009,-0.037
WARS2 (UniProt Q9UGM6),-0.062,0.09,0.065,0.027,0.079,0.006,-0.001,0.04,0.017,-0.085
XPO6 (UniProt Q96QU8),-0.033,0.177,-0.277,0.031,-0.001,0.104,-0.011,0.027,0.179,0
UBA6,0.05,0.024,0.047,-0.017,-0.007,-0.039,0.05,0.078,-0.038,0.014
TMEM87B (UniProt Q96K49),0.01,-0.323,-0.063,-0.033,0.101,-0.11,0.07,0.071,-0.059,-0.406 (active)
WDR37 isoform 2 (UniProt Q9Y2I8),0.026,0,0.041,0.11,-0.113,0.069,0.055,0.15,0.02,0.055
TMEM208 (UniProt Q9BTX3),-0.09,-0.119,0.134,-0.004,-0.039,0.086,-0.035,0.076,0.019,-0.243
WDR7 (UniProt Q9Y4E6),0.025,0.024,-0.029,-0.096,0.042,-0.009,-0.003,0.08,0.065,-0.075
TUBAL3 (UniProt A6NHL2),-0.097,-0.128,0.161,0.02,0.009,-0.165,0,-0.02,0.113,-0.108
WDR4 (UniProt P57081),0.085,-0.038,-0.024,-0.121,0.014,0.049,-0.007,0.017,0.023,0.075
UBE4A isoform 2 (UniProt Q14139),0.036,-0.275,0.069,0.29 (active),0.006,-0.076,0.037,0.117,-0.023,-0.172
VRK1 (UniProt Q99986),0.055,-0.11,0.126,0.444 (active),0.168,-0.067,-0.096,0.161,-0.075,-0.077
TOP2A isoform 4 (UniProt P11388),-0.071,-0.157,-0.337,0.559,-0.185,0.158,-0.025,0.015,0.362,-0.376
TUBA4A (UniProt P68366),0.004,-0.11,0.099,-0.054,0.329,0.014,-0.068,0.208,0.008,0.009
UTP4 (UniProt Q969X6),-0.013,0.019,0.055,0.004,0.022,0.004,0.006,-0.056,0.012,0.066
WDR62 isoform 4 (UniProt O43379),0.064,-0.137,0.07,-0.064,0.011,-0.204 (active),-0.068,-0.016,-0.057,-0.02
TNFRSF10A (UniProt O00220),-0.008,0.037,0.047,-0.073,0,0.019,-0.024,-0.019,-0.023,-0.075
TTC4 (UniProt O95801),0.046,-0.001,0.017,0.029,0.032,-0.025,0.061,0.134,-0.028,0.108
UBLCP1 (UniProt Q8WVY7),0.063,0.068,-0.007,-0.034,0.03,-0.06,0.045,0.062,-0.061,0.126

# Reference: the supplement of paper PMC10849652
